# Data taken from PubChem BioAssay (NCATS).
# “And” between values parts separate entries of the source, which are not always exact repeats. Identical values can stand only once. Results filed as inconclusive are left out. A call without a number means that no potency is given here. Some compounds were tested as several samples or in several runs, with calls that do not always agree. The source made the active and inactive calls. Calls follow the shape of the dose curve; as a rule, active = well fitted curve in the direction sought with a large enough effect; inconclusive = small, poorly fitted or top-dose-only effect, or another doubt; inactive = no such curve, though single readings can be large; an effect the other way counts as inactive or inconclusive.
# Columns and labels:
# [1] = system: CRL-7250; test: Cytotoxic Profiling of Annotated Libraries Using Quantitative High-Throughput Screening (AID 1296008); conditions: Five cell lines viability, CellTiter-Glo ATP luminescence, 48-72 h; max response: stronger effect = lower value; also: nearly all actives have a fitted effect of over 60% in size; also: potency is read from the fitted curve at half-maximal effect
# Summary of the method: (§1)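 Compounds were pin-transferred onto cells and incubated 48 or 72 hr at 37 degree Celsius, 95% humidity. CellTiter-Glo was added, plates sat 10 min at room temperature, then ATP-coupled luminescence was imaged as the viability read-out.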
# [2] = system: HEK293; test: as above; conditions: Five cell lines viability, CellTiter-Glo ATP luminescence, 48-72 h; max response: stronger effect = lower value
# Summary of the method: as §1
# [3] = system: HaCat; test: as above; conditions: Five cell lines viability, CellTiter-Glo ATP luminescence, 48-72 h; max response: stronger effect = lower value
# Summary of the method: as §1
# [4] = system: KB-3-1; test: as above; conditions: Five cell lines viability, CellTiter-Glo ATP luminescence, 48-72 h; max response: stronger effect = lower value
# Summary of the method: as §1
# [5] = system: NIH3T3; test: as above; conditions: Five cell lines viability, CellTiter-Glo ATP luminescence, 48-72 h; max response: stronger effect = lower value
# Summary of the method: as §1
# [6] = system: HACAT; test: qHTS assay to identify novel small-molecules to repurpose for Merkel cell carcinoma treatment (AID 1296009); conditions: MCC and control cell lines, CellTiter-Glo viability, 72 h; at 44.8 µM (top of the series) unless noted; also: nearly all actives have a fitted effect of over 60% in size; also: potency is read from the fitted curve at half-maximal effect
# Summary of the method: (§2)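 Cells exposed to NPC (8-point) and MIPE (11-point) compound dilutions for 72 hr at 37 degree celsius; viability read by CellTiter-Glo luminescence, normalized to no-cell and DMSO in-plate controls.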
# [7] = system: MCC-13; test: as above; conditions: MCC and control cell lines, CellTiter-Glo viability, 72 h; series mostly up to 46 µM
# Summary of the method: as §2
# [8] = system: MCC-26; test: as above; conditions: MCC and control cell lines, CellTiter-Glo viability, 72 h; series mostly up to 46 µM
# Summary of the method: as §2
# [9] = system: MKL-1; test: as above; conditions: MCC and control cell lines, CellTiter-Glo viability, 72 h; series mostly up to 46 µM
# Summary of the method: as §2
# [10] = system: MKL-2; test: as above; conditions: MCC and control cell lines, CellTiter-Glo viability, 72 h; series mostly up to 46 µM
# Summary of the method: as §2
# [11] = system: NIH3T3; test: as above; conditions: MCC and control cell lines, CellTiter-Glo viability, 72 h; at 44.8 µM (top of the series) unless noted
# Summary of the method: as §2
# [12] = system: UISO; test: as above; conditions: MCC and control cell lines, CellTiter-Glo viability, 72 h; series mostly up to 46 µM
# Summary of the method: as §2
# [13] = system: WaGa; test: as above; conditions: MCC and control cell lines, CellTiter-Glo viability, 72 h; series mostly up to 46 µM
# Summary of the method: as §2
# [14] = system: C33A; test: Primary qHTS to identify gynecologic anti-cancer compounds using libraries of approved drugs and bioactive compounds (AID 1345084); conditions: Gynecologic cancer cell panel viability, ATPlite luminescence, 48 h; series mostly up to 57.5 µM; also: nearly all actives have a fitted effect of over 55% in size
# Summary of the method: (§3)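 48 h compound exposure at 37 C, 5% CO2; five-point qHTS. ATPlite luminescence readout of cell ATP.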
# [15] = system: CAOV3; test: as above; conditions: Gynecologic cancer cell panel viability, ATPlite luminescence, 48 h; series mostly up to 57.5 µM
# Summary of the method: as §3
# [16] = system: CASKI; test: as above; conditions: Gynecologic cancer cell panel viability, ATPlite luminescence, 48 h; series mostly up to 57.5 µM
# Summary of the method: as §3
# [17] = system: Es-2; test: as above; conditions: Gynecologic cancer cell panel viability, ATPlite luminescence, 48 h; series mostly up to 57.5 µM
# Summary of the method: as §3
# [18] = system: HEK293T; test: qHTS assay to identify novel small-molecules to repurpose for Merkel cell carcinoma treatment (AID 1296009); conditions: MCC and control cell lines, CellTiter-Glo viability, 72 h; at 44.8 µM (top of the series) unless noted; also: nearly all actives have a fitted effect of over 60% in size; also: potency is read from the fitted curve at half-maximal effect
# Summary of the method: as §2
# [19] = system: TAB165; test: qHTS profiling for inhibitors of Plasmodium falciparum proliferation (AID 504749); also: nearly all actives have a fitted effect of over 60% in size; conditions: P. falciparum in erythrocytes, SYBR Green DNA, 72 h; series mostly up to 28.7 µM
# Summary of the method: (§4)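 P. falciparum-infected erythrocytes (0.3% parasitemia, 2.5% hematocrit final) were exposed to compounds for 72 h at 37 C in 5% CO2, then lysed with SYBR Green buffer overnight at room temperature; parasite DNA fluorescence was normalized to artemisinin and DMSO controls.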
# [20] = system: W2; test: as above; conditions: P. falciparum in erythrocytes, SYBR Green DNA, 72 h; series mostly up to 28.7 µM
# Summary of the method: as §4
structure (smiles),measurement,setting,value
CC(=O)[C@H]1CC[C@H]2[C@@H]3CC=C4C[C@@H](O)CC[C@]4(C)[C@H]3CC[C@]12C,max response,[1],3.91% (inactive)
same,outcome,[1],inactive
same,max response,[2],-4.16% (inactive) and 0.472% (inactive)
same,max response,[3],2.2% (inactive)
same,outcome,[3],inactive
same,max response,[4],-0.265% (inactive) and 8.01% (inactive)
same,max response,[5],0.775% (inactive)
same,outcome,[5],inactive
same,outcome,[6],inactive
same,Potency,[7],inactive
same,Potency,[8],inactive
same,Potency,[9],inactive
same,Potency,[10],inactive
same,outcome,[11],inactive
same,Potency,[12],inactive
same,Potency,[13],inactive
same,Potency,[14],inactive
same,Potency,[15],inactive
same,Potency,[16],inactive
same,Potency,[17],inactive
CC(C(=O)O)c1ccc2c(c1)CC(=O)c1ccccc1S2 (stereo not given),max response,[1],-3.49% (inactive) and 3.11% (inactive)
same,outcome,[1],inactive
same,max response,[2],-0.0676% (inactive) and -6.42% (inactive) and 0.0288% (inactive)
same,max response,[3],-2.2% (inactive) and 1.58% (inactive)
same,outcome,[3],inactive
same,max response,[4],-3.77% (inactive)
same,outcome,[4],inactive
same,max response,[5],4.16% (inactive) and -0.0725% (inactive)
same,outcome,[5],inactive
same,outcome,[6],inactive
same,Potency,[7],inactive
same,Potency,[8],inactive
same,Potency,[9],inactive
same,Potency,[10],inactive
same,outcome,[11],inactive
same,Potency,[12],inactive
same,Potency,[13],inactive
same,Potency,[14],inactive
same,Potency,[15],inactive
same,Potency,[16],inactive
same,Potency,[17],inactive
Cc1nnc(C(=O)NC(C)(C)c2nc(C(=O)NCc3ccc(F)cc3)c(O)c(=O)n2C)o1,max response,[1],1.7% (inactive) and -8.84% (inactive)
same,outcome,[1],inactive
same,max response,[2],-1.41% (inactive) and 1.54% (inactive) and -3.51% (inactive)
same,max response,[3],-1.85% (inactive) and 3.43% (inactive)
same,outcome,[3],inactive
same,max response,[4],-0.518% (inactive) and 8.61% (inactive)
same,max response,[5],-3.12% (inactive) and 2.12% (inactive)
same,outcome,[5],inactive
same,outcome,[6],inactive
same,Potency,[7],inactive
same,Potency,[9],inactive
same,Potency,[10],inactive
same,outcome,[11],inactive
same,Potency,[12],inactive
same,Potency,[13],inactive
same,Potency,[14],inactive
same,Potency,[15],inactive
same,Potency,[16],inactive
same,Potency,[17],inactive
O=C(O)CSCC(=O)NC1CCSC1=O (stereo not given),max response,[1],-2.44% (inactive)
same,outcome,[1],inactive
same,max response,[2],-6.58% (inactive)
same,outcome,[2],inactive
same,outcome,[3],inactive
same,outcome,[4],inactive
same,max response,[5],2.01% (inactive)
same,outcome,[5],inactive
same,outcome,[6],inactive
same,outcome,[18],inactive
same,Potency,[7],inactive
same,Potency,[8],inactive
same,Potency,[9],inactive
same,Potency,[10],inactive
same,outcome,[11],inactive
same,Potency,[12],inactive
same,Potency,[13],inactive
same,Potency,[14],inactive
same,Potency,[15],inactive
same,Potency,[16],inactive
same,Potency,[17],inactive
CCOC(=O)[C@H](CCc1ccccc1)N[C@H]1CS[C@H](c2cccs2)CN(CC(=O)O)C1=O,max response,[1],-9.28% (inactive)
same,outcome,[1],inactive
same,max response,[2],4.3% (inactive)
same,outcome,[2],inactive
same,max response,[3],4.5% (inactive)
same,outcome,[3],inactive
same,max response,[4],4.95% (inactive)
same,max response,[5],3.22% (inactive) and 0.311% (inactive)
same,outcome,[6],inactive
same,outcome,[18],inactive
same,Potency,[7],inactive
same,Potency,[8],inactive
same,Potency,[9],inactive and 5.26 µM (active)
same,Potency,[10],inactive and 1.05 µM (active)
same,Potency,[12],inactive
same,Potency,[13],inactive and 469 nM (active)
same,Potency,[14],inactive
same,Potency,[15],inactive
same,Potency,[16],inactive
same,Potency,[17],inactive
Cn1nnc2c(C(N)=O)ncn2c1=O,Potency,[19],inactive
same,Potency,[20],inactive
same,max response,[1],3.05% (inactive)
same,outcome,[1],inactive
same,max response,[2],1.76% (inactive) and -7.24% (inactive)
same,max response,[3],0.848% (inactive)
same,outcome,[3],inactive
same,max response,[4],3.98% (inactive) and 7.43% (inactive)
same,max response,[5],-16.1% (inactive)
same,outcome,[5],inactive
same,outcome,[6],inactive
same,Potency,[7],inactive
same,Potency,[8],inactive
same,Potency,[9],inactive
same,Potency,[10],inactive
same,outcome,[11],inactive
same,Potency,[12],inactive
same,Potency,[13],inactive
same,Potency,[14],inactive
same,Potency,[15],inactive
same,Potency,[16],inactive
same,Potency,[17],inactive
O=C(O)c1cccnc1,Potency,[1],16.6 µM (active)
same,max response,[1],0.94% (inactive)
same,Potency,[2],2.64 µM (active)
same,max response,[2],-12.4% (inactive)
same,max response,[3],-6.32% (inactive)
same,max response,[4],23.8% (inactive) and 4.59% (inactive)
same,max response,[5],-0.396% (inactive) and 0.818% (inactive)
same,Potency,[7],inactive
same,Potency,[8],inactive
same,Potency,[9],inactive
same,Potency,[10],inactive
same,Potency,[12],inactive
same,Potency,[13],inactive
same,Potency,[14],inactive
same,Potency,[15],inactive
same,Potency,[16],inactive
same,Potency,[17],inactive
O=C(O)c1cc(=O)[nH]c(=O)[nH]1,Potency,[19],inactive
same,Potency,[20],inactive
same,max response,[1],0.562% (inactive)
same,outcome,[1],inactive
same,max response,[2],-5.89% (inactive) and -6.58% (inactive)
same,max response,[3],-18% (inactive)
same,outcome,[3],inactive
same,max response,[4],-14.3% (inactive) and 1.15% (inactive)
same,max response,[5],3.37% (inactive)
same,outcome,[6],inactive
same,Potency,[7],inactive
same,Potency,[8],inactive
same,Potency,[9],inactive
same,Potency,[10],inactive
same,Potency,[12],inactive
same,Potency,[13],inactive
same,Potency,[14],inactive
same,Potency,[15],inactive
same,Potency,[16],inactive
same,Potency,[17],inactive
